Molecules are shown by their SMILES. The source made the active and inactive calls.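 The calls were made as follows: active = compounds that lower survival of HCT116 colon cancer cells in the luminescence readout, no numeric limit stated; inactive = the rest.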

The assay is described as follows: HCT116 colon cancer cell growth inhibition, primary screen, CellTiter-Glo luminescence, NPC library (AID 1117342). The following applies: at 20 µM (top of the series).
As to `OCCN1CCN(CCCN2c3ccccc3Sc3ccc(C(F)(F)F)cc32)CC1`, the inhibition of viability was 124% (active).

Regarding `NS(=O)(=O)c1cc2c(cc1Cl)NC=NS2(=O)=O`, the inhibition of viability is -1.55% (inactive).

Consider `O=C1C(CCS(=O)c2ccccc2)C(=O)N(c2ccccc2)N1c1ccccc1` (centres undefined), for which the inhibition of viability is -1.5% (inactive).

In the case of `Cc1ccc(-c2cc(C(F)(F)F)nn2-c2ccc(S(N)(=O)=O)cc2)cc1`, the inhibition of viability was 49% (inactive).

On to `CN[C@H]1CC[C@@H](c2ccc(Cl)c(Cl)c2)c2ccccc21`, for which the inhibition of viability is 99.1% (active).

For the compound `Cc1ccccc1C(OCCN(C)C)c1ccccc1` (centres undefined), the inhibition of viability is 8.67% (inactive).

`CCc1nc(N)nc(N)c1-c1ccc(Cl)cc1`: the inhibition of viability is 56.7% (active).

For the compound `COc1cc2nc(N(C)CCCNC(=O)C3CCCO3)nc(N)c2cc1OC` (centres undefined), the inhibition of viability was 21.1% (inactive).

Consider `CN(C)CCOC(c1ccc(Cl)cc1)c1ccccn1` (centres undefined), for which the inhibition of viability was 2.7% (inactive).

As for `N[C@@H](C(=O)N[C@@H]1C(=O)N2C(C(=O)O)=C(Cl)CS[C@H]12)c1ccccc1`, the inhibition of viability was -1.63% (inactive).

In the case of `Nc1ncn([C@@H]2O[C@H](CO)[C@@H](O)[C@H]2O)c(=O)n1`, the inhibition of viability was 94.3% (active).

On to `NCc1ccc(S(N)(=O)=O)cc1`, for which the inhibition of viability is 7% (inactive).

For `Cc1ncc([N+](=O)[O-])n1CC(C)O` (centres undefined), the inhibition of viability was -0.3% (inactive).

With `Cc1ccc(C)c(OCCCC(C)(C)C(=O)O)c1`, the inhibition of viability is -1.9% (inactive).

On to `CN1CCCC(n2nc(Cc3ccc(Cl)cc3)c3ccccc3c2=O)CC1` (centres undefined), for which the inhibition of viability was 64.8% (active).

`NS(=O)(=O)c1cc2c(cc1C(F)(F)F)NC(Cc1ccccc1)NS2(=O)=O` (centres undefined): the inhibition of viability was -9.63% (inactive).

`COC1=CC(=O)C[C@@H](C)[C@]12Oc1c(Cl)c(OC)cc(OC)c1C2=O`: the inhibition of viability is 43.7% (inactive).

`Cc1cn([C@H]2C[C@H](N=[N+]=[N-])[C@@H](CO)O2)c(=O)[nH]c1=O`: the inhibition of viability was 2.4% (inactive).

Take `CN(CCOc1ccc(CC2SC(=O)NC2=O)cc1)c1ccccn1` (centres undefined): the inhibition of viability was -4.27% (inactive).

`COc1ccc(OC)c(C(O)CNC(=O)CN)c1` (centres undefined): the inhibition of viability is -0.9% (inactive).

As for `OC(CCN1CCCC1)(c1ccccc1)C1CCCCC1` (centres undefined), the inhibition of viability is 17.1% (inactive).

For `NC(=O)N1c2ccccc2CC(=O)c2ccccc21`, the inhibition of viability was 14.9% (inactive).

On to `CCCNCC(O)COc1ccccc1C(=O)CCc1ccccc1` (centres undefined), for which the inhibition of viability is 32.5% (inactive).

Regarding `C/C=C/C(=O)N(CC)c1ccccc1C`, the inhibition of viability was -11.3% (inactive).

Regarding `CCCCCCNC(=O)n1cc(F)c(=O)[nH]c1=O`, the inhibition of viability is 42% (inactive).

With `NC(=O)c1cnccn1`, the inhibition of viability is -20.7% (inactive).

As for `CN(C)CCc1c[nH]c2ccc(C[C@H]3COC(=O)N3)cc12`, the inhibition of viability is 13.1% (inactive).

`COc1ccccc1OCC(O)COC(N)=O` (centres undefined): the inhibition of viability is -3.97% (inactive).

Consider `COC(=O)Nc1nc2ccc(C(=O)c3ccccc3)cc2[nH]1`, for which the inhibition of viability was 56.4% (active).

With `CCn1cc(C(=O)O)c(=O)c2cc(F)c(N3CCN(C)CC3)cc21`, the inhibition of viability was -14.7% (inactive).

Turning to `Cn1cnc([N+](=O)[O-])c1Sc1ncnc2nc[nH]c12`, the inhibition of viability was 99.5% (active).

`c1ccc2[nH]c(-c3cscn3)nc2c1`: the inhibition of viability is 5.1% (inactive).

For `Cc1onc(-c2c(Cl)cccc2Cl)c1C(=O)N[C@@H]1C(=O)N2[C@@H]1SC(C)(C)[C@@H]2C(=O)O`, the inhibition of viability was -4.23% (inactive).

As to `Clc1ccc2c(c1)C(N1CCNCC1)=Nc1ccccc1O2`, the inhibition of viability was 57.3% (active).

With `CO[C@@]1(NC(=O)Cc2cccs2)C(=O)N2C(C(=O)O)=C(COC(N)=O)CS[C@@H]21`, the inhibition of viability was 14.8% (inactive).

For the compound `CCc1cccc2c3c([nH]c12)C(CC)(CC(=O)O)OCC3` (centres undefined), the inhibition of viability was 1.5% (inactive).

For the compound `CC(C)(C)NCC(O)COc1cccc2c1C[C@H](O)[C@H](O)C2` (some centres undefined), the inhibition of viability is 4.4% (inactive).

For `O=S(=O)(O)CCS`, the inhibition of viability is -4.57% (inactive).

Consider `O=c1[nH]cc(F)c(=O)[nH]1`, for which the inhibition of viability is 75.1% (active).

The values are drawn from PubChem BioAssay.
